High-throughput results as filed in PubChem.
HEK293 viab = GF-AFC viability counterscreen for inhibitors of alpha-synuclein gene (SNCA) expression. HEK-293-SNCA-luc viability, GF-AFC fluorescence, 24 h. Potency, µM (doses to about 57.1 µM), for inactives: at the highest dose activity change, negative = cytotoxicity, most hits filed as cytotoxic. 0.12% of 150,000 active. AID 1671193, 2021;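 further: 0% = DMSO-treated cells and -100% = medium-only wells without cells; nearly all actives have a fitted effect of over 30% in size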
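HEK-293-SNCA-luc cells (1500/well) plated 24 h, then exposed 24 h to a dilution series; GF-AFC added 30 min at 37C, fluorescence 405/540 nm; normalised to medium-only and DMSO wells, Hill fit.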
SNCA expr inhib = Primary qHTS assay for inhibitors of alpha-synuclein gene (SNCA) expression. Potency, µM (titrated, usually from 57.2 µM), without a hit: top-dose activity change, negative = inhibition, usual class: inhibitors. 0.17% of 140,000 active. HEK-293 SNCA-luciferase knock-in, luminescence, 24 h;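 further: plate controls were DMSO cells for no effect and cell-free wells for full effect; nearly all actives have a fitted effect of over 45% in size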
FLuc inh = Firefly luciferase inhibition profiling of diverse chemical library using quantitative high-throughput screening. Potency, µM (series often up to 115 µM), most hits filed as inhibitors. purified P. pyralis luciferase, luminescence, biochemical. 2.5% of 76,000 active. Luciferin 4-monooxygenase (Photinus pyralis), P08659. AID 1347043, 2019; further: nearly all actives have a fitted effect of over 65% in size
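FLuc 10nM, D-luciferin 10uM, ATP 10uM, Mg acetate 10mM, Tris acetate pH 7.5, Tween/BSA; cpd qHTS; enzyme added last; CCD luminescence.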
HEK293 tox = Cytotoxic Profiling in HEK 293 Cell Line of Diverse Libraries Using Quantitative High-Throughput Screening. HEK 293 viability, ATP luminescence (CellTiter-Glo), 48-72 h. Potency, µM (series often up to 115 µM), for inactives: top-dose activity change, negative = cytotoxicity, actives largely listed as inhibitors. 6.6% of 94,000 active; further: nearly all actives have a fitted effect of over 60% in size
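Read-out: CellTiter-Glo ATP luminescence. Cells: HEK 293, 250 cells/well. Exposure: 48 or 72 hr, 37 degree Celsius.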
3T3 cytotox = Cytotoxic Profiling in NIH 3T3 Cell Line of Diverse Libraries Using Quantitative High-Throughput Screening. 4.3% of 94,000 active. Potency, µM (series often up to 96.7 µM), inactives show top-dose activity change, negative = cytotoxicity, hits mostly inhibitors. NIH 3T3 viability, CellTiter-Glo ATP luminescence, 48-72 h; further: nearly all actives have a fitted effect of over 55% in size
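NIH 3T3 cells at 400 cells/well received 23 nL of compound by pintool and were incubated 48 or 72 h at 37 °C. Viability was read as ATP-coupled CellTiter-Glo luminescence.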
NPR1 antag = Natriuretic polypeptide receptor (hNpr1) antagonism - Primary qHTS; Atrial natriuretic peptide receptor 1 (Homo sapiens), P16066; 1.6% of 76,000 active; Potency, µM (titrated, usually from 46.3 µM), inactives show top-dose activity change, negative = inhibition, actives largely listed as inhibitors; HEK293 hNpr1 GloSensor cGMP, ANP-stimulated luminescence; calls by dose curve; further: nearly all actives have a fitted effect of over 60% in size
Target sequence (P16066 whole entry, looked up): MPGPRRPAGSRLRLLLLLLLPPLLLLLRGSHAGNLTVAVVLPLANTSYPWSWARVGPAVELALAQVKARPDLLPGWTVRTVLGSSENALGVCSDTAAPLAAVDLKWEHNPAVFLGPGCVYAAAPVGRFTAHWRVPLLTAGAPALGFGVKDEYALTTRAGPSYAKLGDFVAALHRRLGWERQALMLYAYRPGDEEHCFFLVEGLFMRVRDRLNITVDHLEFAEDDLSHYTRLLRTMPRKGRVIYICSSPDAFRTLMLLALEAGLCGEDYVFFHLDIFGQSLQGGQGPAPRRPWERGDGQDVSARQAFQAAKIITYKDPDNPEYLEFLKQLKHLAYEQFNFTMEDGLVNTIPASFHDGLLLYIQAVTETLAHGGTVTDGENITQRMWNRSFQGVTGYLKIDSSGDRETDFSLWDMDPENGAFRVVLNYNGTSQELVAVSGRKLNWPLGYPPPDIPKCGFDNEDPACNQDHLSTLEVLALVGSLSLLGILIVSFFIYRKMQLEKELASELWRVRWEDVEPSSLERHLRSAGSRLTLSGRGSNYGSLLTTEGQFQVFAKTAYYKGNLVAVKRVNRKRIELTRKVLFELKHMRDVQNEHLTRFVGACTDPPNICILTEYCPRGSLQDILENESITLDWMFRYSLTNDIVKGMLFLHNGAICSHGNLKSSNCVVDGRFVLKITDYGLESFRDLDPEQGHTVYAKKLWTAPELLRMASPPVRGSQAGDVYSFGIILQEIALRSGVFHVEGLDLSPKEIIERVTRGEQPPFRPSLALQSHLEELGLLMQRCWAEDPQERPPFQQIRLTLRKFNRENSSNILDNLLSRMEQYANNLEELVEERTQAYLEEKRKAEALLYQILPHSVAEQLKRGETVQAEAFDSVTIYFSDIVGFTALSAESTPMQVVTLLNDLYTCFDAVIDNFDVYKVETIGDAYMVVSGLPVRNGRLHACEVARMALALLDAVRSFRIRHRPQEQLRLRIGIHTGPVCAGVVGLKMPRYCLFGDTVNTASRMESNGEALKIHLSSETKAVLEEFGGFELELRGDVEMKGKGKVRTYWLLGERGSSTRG
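HEK293 cells stably expressing human Npr1 and cGMP GloSensor pGS-40F, loaded 2 h with 2% GloSensor reagent, given compound 30 min at room temperature. Luminescence read before and 20 min after 0.1 nM hNppA.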
The depositor's hits bear a star; i = inactive; ? = inconclusive; nt = not tested or not shown; [ ] = another dose, or the depositor's remark. Rows were chosen to be rich in hits. Some 7.2% of all compounds tested hit in one or more screens of this group. Unless noted, the call rests on the fitted dose curve; in most records, active means well fitted curve in the direction sought with a large enough effect; inconclusive means small, poorly fitted or top-dose-only effect, or another doubt; inactive means no such curve, though single readings can be large; an effect the other way counts as inactive or inconclusive. Unless noted, on the % scale 0 is the no-effect control and ±100 the full control effect; potency means the concentration at half of the fitted maximal effect.

SMILES	HEK293 viab	SNCA expr inhib	FLuc inh	HEK293 tox	3T3 cytotox	NPR1 antag
COc1ccccc1CNC(=O)C1CCCN1c1nccc(Nc2ccccc2F)n1 (configuration not stated)	-8.9%[12.5 µM]	?	nt	39.8µM*	?	nt
CC(C)(C)C(=O)N1CCC(C(=O)N2CCC(c3nc4ncccc4[nH]3)CC2)CC1	2.7%	22.9%	nt	0.8%	-18.0%	nt
COCC(=O)NC1CCN(c2nccc(Nc3ccc(C)cc3)n2)CC1	11.0%	0.7%	nt	?	35.5µM*	nt
COc1ccccc1C(=O)NC1CCCN(c2cc(-c3ccc(F)cc3)[nH]n2)C1 (configuration not stated)	-33.2%	0.5%	?	?	?	-17.5%
O=C(NCC1CCCCC1)c1cc(-c2ccc(F)cc2)c2nncn2n1	-23.6%	15.0%	nt	?	6.31µM*	nt
COc1ccc(-c2nc(C)nc3c2CN([S+](=O)([O-])c2cccs2)CC3)cc1	-4.8%	10.4%	nt	i	28.2µM*	nt
COc1ccc(Cn2c3c(c(=O)n2Cc2ccccc2)CCN(C(=O)c2ccnn2C)C3)cc1	-6.3%	22.1%	i	3.2%	35.5µM*	-1.4%
COCCNC(=O)[C@@H](C)C1CC[C@@]2(C)Cc3sc(NC(=O)CN(C)C)nc3[C@@H](C)[C@@H]2[C@H]1O (some centres not stated)	1.8%	-29.2%	20µM*	-18.0%	1.2%	-9.3%
CC(=O)Nc1ccc(S(=O)(=O)N[C@@H]2C=C[C@@H](c3c(C)nn(-c4ccc(C(C)(C)C)cc4)c3C)C2)cc1	-3.2%	53.0%	44.7µM*	44.7µM*	?	-15.4%
COc1ccc(-c2noc([C@@H]3Cc4nc[nH]c4CN3C(=O)c3ccc(F)cc3)n2)cc1	-21.5%[87.6 µM]	?	?	?	?	-10.5%[70.6 µM]
Cc1cc(C)c(CNC(=O)c2nc(-c3cccc(F)c3)cc3c2ccn3C)c(=O)[nH]1	-16.7%[87.6 µM]	-14.0%[87.6 µM]	i	?	-28.6%[138 µM]	1.2%[70.6 µM]
O=C(C[C@@H]1CCNC[C@@H]1Cc1cc(-c2ccc(F)cc2)on1)NCc1ccc2c(c1)OCO2	0.9%	16.9%	i	?	?	-0.4%
Cc1ccc(NC(=O)Cn2c(-c3ccc(F)cc3)nc(C)c(CCO)c2=O)cc1Cl	-22.6%	-14.4%	i	?	?	-4.5%
O=C(c1ccncc1)N1CCN(c2ccnc3ccnn23)CC1	1.1%[87.6 µM]	-1.5%[87.6 µM]	nt	4.0%[172 µM]	-10.4%[138 µM]	nt
Cc1nnc2ccc(N3CCN(C(=O)c4ccc(Cl)nc4)CC3)nn12	nt	nt	nt	-2.9%	-25.1%	nt
O=C(O)CCC(=O)NC1CC2(CCN(Cc3ccncc3)CC2)c2ccccc21 (configuration not stated)	-2.2%	3.2%	nt	3.7%	1.5%	nt
Cn1ncc2c(C(=O)NC3CCCCCC3)cc(C(C)(C)C)nc21	2.4%[12.5 µM]	?	nt	35.5µM*	?	nt
CN1CCN(c2nc3c(c(=O)[nH]2)CCN(Cc2cccn2C)CC3)CC1	-0.1%	-1.4%	i	-4.3%	i	2.5%
COc1ccccc1CN1CCCn2nc(C)c(-c3cccnc3N3CCOCC3)c21	-17.9%[87.6 µM]	-12.3%[87.6 µM]	i	?	?	-16.0%[70.6 µM]
O=C(C1CCCN(Cc2cccc(-c3ccsc3)c2)C1)N1CCC(Cc2ccccc2)CC1 (configuration not stated)	-57.5%	?	nt	39.8µM*	?	nt
COc1ccc(Nc2ccnc(N3CCCC(C(=O)NCC(F)F)C3)n2)cc1 (configuration not stated)	-5.4%	-10.8%	nt	?	?	nt
O=C(NC1CCCC1)N1CCN(c2nccc(Nc3ccccc3F)n2)CC1	-18.2%	?	nt	44.7µM*	?	nt
CC(C)c1ccc(-c2nc(C3CC(=O)N(c4ccc(F)cc4)C3)no2)cc1 (configuration not stated)	-1.3%	1.7%	i	35.5µM*	-20.2%	?
CC(C)c1ccc(CN2CC(CN[S+](=O)([O-])c3ccccc3)C3(C2)CN(c2ccccc2)C3)cc1 (configuration not stated)	4.7%	-18.8%	i	?	39.8µM*	-4.2%
COCC(=O)N1CCN(Cc2ccccc2-c2cccnc2)CC1	6.8%[12.5 µM]	-7.1%[87.6 µM]	nt	-16.8%[172 µM]	-24.9%[138 µM]	nt
SMILES	HEK293 viab	SNCA expr inhib	FLuc inh	HEK293 tox	3T3 cytotox	NPR1 antag
CCN1c2cc(C(=O)Nc3ccc(F)c(C)c3)ccc2C(=O)N2CCCCCC21 (configuration not stated)	0.9%[12.5 µM]	?	i	39.8µM*	?	-18.1%
CCCOc1ccc(CN2C(=O)C(=O)c3cccc(C)c32)cc1	1.0%	-3.5%	nt	nt	nt	nt
O=C(c1ccccc1)N1CCC2(CC1)CN[S+](=O)([O-])c1cccnc1O2	-1.8%	-2.6%	nt	i	i	nt
COc1ccccc1C(=O)NCCn1ccn2nc(-c3cc(C)ccc3C)cc2c1=O	5.9%	-15.2%	i	?	?	-4.0%
CN(C)C(=O)N1CCC[C@@H]1C(=O)N1CCC(N2CCOC2=O)CC1	5.1%[87.6 µM]	18.8%[87.6 µM]	nt	-3.3%[172 µM]	-9.9%[138 µM]	nt
Cc1ccc(-c2cccc(CN3CCCC3C(=O)NC3CCC3)c2)cc1Cl (configuration not stated)	nt	nt	nt	28.2µM*	39.8µM*	nt
CCC(CC)C(=O)N1CCC(Oc2nccnc2N(C)C)C1 (configuration not stated)	-0.8%	198.6%	35.5µM*	?	-0.3%	2.1%
COc1ccc(-c2cccc(C(=O)N3CCN([S+](=O)([O-])c4ccccc4)CC3)c2)nn1	nt	nt	nt	?	-16.5%	nt
O=C(c1ccc(Cl)cc1)N1CCC(Cc2nc(-c3cnccn3)no2)CC1	-0.3%	2.3%	i	?	25.1µM*	?
CCCN(C)c1nccnc1OC1CCN(C(=O)C(C)C)C1 (configuration not stated)	-7.3%	124.1%	22.4µM*	-16.5%	?	-13.8%
O=C(NC1CC1)c1cc(-c2ccccc2C(F)(F)F)nc2onc(C3CCCN3)c12 (configuration not stated)	2.7%	4.0%	nt	-24.0%	-16.7%	nt
O=C1[C@@H]2C[C@@H](CN2Cc2ccc3c(c2)OCO3)Oc2ccccc2N1Cc1ccccn1	-9.9%[87.6 µM]	-3.3%[87.6 µM]	i	79.4µM*	?	-17.8%[70.6 µM]
Cc1noc(-c2ccc3c(c2)OCO3)c1C(=O)NCCCCc1ccccc1	14.8%	-4.0%	i	?	?	-16.5%
C[C@@H]1CN(C(=O)CCN2CCCCCC2=O)C[C@]1(C)O	-9.5%	?	i	i	-1.2%	14.1%
Cc1ccsc1-c1[nH]nc2ncc(-c3ccccc3)nc12	6.2%[87.6 µM]	34.5%[87.6 µM]	i	?	?	-11.2%[70.6 µM]
CCOC(=O)C1CCN(C(=O)C2CCCN(Cc3cccc(-c4ccsc4)c3)C2)CC1 (configuration not stated)	nt	nt	nt	35.5µM*	?	nt
